Measured values from PubChem BioAssay (EPA / NIEHS).
Calls of active or inactive are those of the source. The calls were made as follows: active = hit-call score of the fitted dose curve at least 0.9, where 1 is the maximum; inactive = score below 0.9.

Tests used:
[1] = ATG_CRE_CIS: Attagene CIS-FACTORIAL HepG2 Assay for human cAMP Responsive Element (CRE) binding protein 3 (AID 2282926); details: HepG2 CRE cis-reporter, Attagene multiplexed mRNA; actives raise or lower the signal
Method in brief: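 Liver-derived HepG2, transfected with a CRE-containing reporter panel, exposed 24 h; transcript levels sized and quantified by capillary electrophoresis of labelled amplicons; signal changes either way referenced to vehicle.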

[2] = target: CCAAT/enhancer-binding protein beta (Homo sapiens) (UniProt P17676); assay: ATG_C_EBP_CIS: Attagene CIS-FACTORIAL HepG2 Assay for human CCAAT/Enhancer Binding Protein (C/EBP) beta (AID 2282927); details: HepG2 Attagene cis-factorial transcription factor reporter; actives raise or lower the signal
CCAAT/enhancer-binding protein beta (Homo sapiens), sequence (P17676 whole entry, looked up): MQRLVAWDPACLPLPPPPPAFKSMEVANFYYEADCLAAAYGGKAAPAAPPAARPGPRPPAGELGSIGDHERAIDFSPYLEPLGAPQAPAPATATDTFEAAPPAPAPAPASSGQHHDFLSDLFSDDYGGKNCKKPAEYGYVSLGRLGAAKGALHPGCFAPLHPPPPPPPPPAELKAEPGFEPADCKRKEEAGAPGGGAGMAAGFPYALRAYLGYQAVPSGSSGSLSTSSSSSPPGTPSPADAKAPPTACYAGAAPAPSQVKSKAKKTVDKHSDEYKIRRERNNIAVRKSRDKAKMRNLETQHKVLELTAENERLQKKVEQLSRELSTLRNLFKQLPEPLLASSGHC
Method in brief: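 Changes in reporter mRNA, rather than exogenous chimeric receptor activity, reflect native C/EBP signalling in transfected HepG2 cells dosed for 24 h; transcripts are detected by RT-PCR and capillary electrophoresis.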

[3] = ATG_CMV_CIS: Attagene CIS-FACTORIAL HepG2 Assay for human CMV (Internal Marker) (AID 2282928); details: HepG2 CMV promoter reporter, transcription factor profiling; actives raise or lower the signal;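 also: endpoint acts as a background internal control marker rather than a target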
Method in brief: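 Readout: fluorescent reporter cDNA fragments separated by capillary electrophoresis after RT-PCR and HpaI cut. Cells: HepG2 carrying transfected cis-promoter reporter constructs, dosed 24 h. Endpoint serves as background internal-marker control, fit bidirectionally versus DMSO.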

[4] = ATG_DR4_LXR_CIS: Attagene CIS-FACTORIAL HepG2 Assay for human Liver X Receptor (LXR), DR4 submotif (AID 2282929); details: HepG2 Attagene DR4 cis-reporter, mRNA transcription; actives raise or lower the signal
Method in brief: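 Total RNA from 24 h-treated, MRTU-transfected HepG2 cells underwent reverse transcription, PCR, fluorescent primer extension and restriction digestion before capillary electrophoresis. Both increases and decreases in reporter signal were fitted against DMSO.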

[5] = target: Aryl hydrocarbon receptor (Homo sapiens) (UniProt P35869); assay: ATG_Ahr_CIS: Attagene CIS-FACTORIAL HepG2 Assay for human Aryl Hydrocarbon Receptor (Ahr) (AID 2282930); details: HepG2 AhR cis-factorial reporter transcription; actives raise or lower the signal
Aryl hydrocarbon receptor (Homo sapiens), sequence (P35869 whole entry, looked up): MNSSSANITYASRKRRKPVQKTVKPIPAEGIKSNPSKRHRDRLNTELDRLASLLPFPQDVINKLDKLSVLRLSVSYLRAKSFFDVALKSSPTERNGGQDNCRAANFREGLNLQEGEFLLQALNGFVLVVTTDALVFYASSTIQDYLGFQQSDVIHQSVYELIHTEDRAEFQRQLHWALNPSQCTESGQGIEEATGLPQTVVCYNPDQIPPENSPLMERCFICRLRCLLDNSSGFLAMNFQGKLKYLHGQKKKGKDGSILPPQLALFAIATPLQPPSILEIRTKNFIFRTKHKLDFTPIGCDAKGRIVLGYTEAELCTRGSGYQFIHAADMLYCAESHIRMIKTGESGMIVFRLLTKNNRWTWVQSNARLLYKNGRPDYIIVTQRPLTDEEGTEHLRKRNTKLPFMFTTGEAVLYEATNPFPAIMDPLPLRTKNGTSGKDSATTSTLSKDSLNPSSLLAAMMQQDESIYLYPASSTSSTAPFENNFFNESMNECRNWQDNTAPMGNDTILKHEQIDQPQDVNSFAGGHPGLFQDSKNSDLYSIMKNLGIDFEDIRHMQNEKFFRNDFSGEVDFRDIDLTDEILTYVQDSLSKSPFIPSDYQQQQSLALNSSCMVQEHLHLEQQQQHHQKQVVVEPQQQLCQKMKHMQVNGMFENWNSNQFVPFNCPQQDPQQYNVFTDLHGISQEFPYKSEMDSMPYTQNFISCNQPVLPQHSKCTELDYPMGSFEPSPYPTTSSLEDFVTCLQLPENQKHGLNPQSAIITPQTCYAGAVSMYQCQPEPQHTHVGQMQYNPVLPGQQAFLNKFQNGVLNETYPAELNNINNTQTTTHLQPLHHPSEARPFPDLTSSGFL
Method in brief: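 HepG2, transient MRTU (cis) transfection, 24 h exposure. RNA → cDNA → PCR → 6-FAM primer extension → HpaI 2 h 37 C → CE. Fit: bidirectional, DMSO baseline.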

[6] = ATG_AP_1_CIS: Attagene CIS-FACTORIAL HepG2 Assay for human Activator Protein 1 (AP-1) (AID 2282931); details: HepG2 Attagene cis-factorial AP-1 reporter mRNA; actives raise or lower the signal
Method in brief: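 HepG2, transient cis-reporter transfection; 24 h; readout RT-PCR/CE fluorescence; DMSO baseline, gain and loss fitted.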

[7] = ATG_AP_2_CIS: Attagene CIS-FACTORIAL HepG2 Assay for human Activator Protein 2 (AP-2) (AID 2282932); details: HepG2 AP-2 cis-reporter, Attagene transcription factor profiling; actives raise or lower the signal
Method in brief: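 Endogenous transcription factor activity is reported through transfected multiplex reporter constructs in HepG2, after 24 h of compound exposure. Transcripts were quantified by RT-PCR and capillary electrophoresis of fluorescent fragments. Bidirectional fit against DMSO.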

[8] = ATG_BRE_CIS: Attagene CIS-FACTORIAL HepG2 Assay for human Bone Morphogenetic Protein (BMP) Response Element (BRE) (AID 2282933); details: HepG2 BMP response element reporter, Attagene transcription factor profiling; actives raise or lower the signal
Method in brief: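 HepG2 cells transiently transfected with CIS reporter units (endogenous TF activity, BMP response element), dosed 24 h. Reporter mRNA quantified by RT-PCR, fluorescent labelling and capillary electrophoresis; bidirectional fit vs DMSO baseline.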

[9] = target: Retinoic acid receptor alpha (Homo sapiens) (UniProt P10276); assay: ATG_DR5_RAR_CIS: Attagene CIS-FACTORIAL HepG2 Assay for human Retinoic Acid Receptor Alpha (RARE), DR5 submotif (AID 2282934); details: HepG2 Attagene cis-factorial RARE DR5 reporter, mRNA; actives raise or lower the signal;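 as to AC50: reporter responds to endogenous RAR alpha beta and gamma in HepG2 not RARA alone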
Retinoic acid receptor alpha (Homo sapiens), sequence (P10276 whole entry, looked up): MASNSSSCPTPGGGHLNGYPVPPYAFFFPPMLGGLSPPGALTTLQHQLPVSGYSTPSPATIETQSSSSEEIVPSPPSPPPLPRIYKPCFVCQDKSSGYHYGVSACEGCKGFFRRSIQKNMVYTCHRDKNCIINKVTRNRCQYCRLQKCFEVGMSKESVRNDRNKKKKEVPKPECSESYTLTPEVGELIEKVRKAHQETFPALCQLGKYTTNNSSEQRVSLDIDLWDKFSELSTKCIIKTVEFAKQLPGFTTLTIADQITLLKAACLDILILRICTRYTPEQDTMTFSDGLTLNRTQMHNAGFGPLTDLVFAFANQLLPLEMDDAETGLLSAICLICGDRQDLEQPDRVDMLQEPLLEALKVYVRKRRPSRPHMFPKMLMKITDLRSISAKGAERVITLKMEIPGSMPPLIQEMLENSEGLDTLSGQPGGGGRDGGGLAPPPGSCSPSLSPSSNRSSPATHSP
Method in brief: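 HepG2, transient cis-reporter transfection, 24 h exposure. mRNA readout: RT-PCR, FAM label, HpaI cut, capillary electrophoresis. DMSO baseline, gain/loss fitting.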

[10] = target: Transcription factor E2F1 (Homo sapiens) (UniProt Q01094); assay: ATG_E2F_CIS: Attagene CIS-FACTORIAL HepG2 Assay for human E2F Transcription Factor 1 (AID 2282935); details: HepG2 Attagene cis-reporter, E2F reporter RNA transcripts; actives raise or lower the signal
Transcription factor E2F1 (Homo sapiens), sequence (Q01094 whole entry, looked up): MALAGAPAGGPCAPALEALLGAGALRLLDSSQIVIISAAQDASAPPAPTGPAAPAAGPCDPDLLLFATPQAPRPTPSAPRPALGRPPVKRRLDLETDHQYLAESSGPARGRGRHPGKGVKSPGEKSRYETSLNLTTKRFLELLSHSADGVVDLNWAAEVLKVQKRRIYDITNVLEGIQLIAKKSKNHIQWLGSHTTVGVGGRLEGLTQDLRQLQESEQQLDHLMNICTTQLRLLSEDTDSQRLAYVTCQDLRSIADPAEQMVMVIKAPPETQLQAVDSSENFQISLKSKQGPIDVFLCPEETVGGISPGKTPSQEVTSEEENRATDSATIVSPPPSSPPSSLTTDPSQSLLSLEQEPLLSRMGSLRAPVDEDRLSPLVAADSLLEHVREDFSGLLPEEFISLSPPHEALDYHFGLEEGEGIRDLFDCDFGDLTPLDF
Method in brief: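 Gain or loss of reporter transcript, fitted against DMSO, reflects E2F1-driven transcription. Transiently transfected HepG2 dosed 24 h before RNA isolation. Quantified by fluorescent RT-PCR products separated by capillary electrophoresis.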

[11] = ATG_E_Box_CIS: Attagene CIS-FACTORIAL HepG2 Assay for human Enhancer Box (E-box) (AID 2282936); details: HepG2 E-box cis-reporter transcription, actives raise or lower the signal
Method in brief: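 E-box-driven reporter transcripts measured in transiently transfected HepG2 after 24 h exposure: RNA reverse-transcribed, PCR-amplified, fluorescently labelled, digested and resolved by capillary electrophoresis. Gain or loss relative to DMSO.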

[12] = ATG_M_61_CIS: Attagene CIS-FACTORIAL HepG2 Assay for M61 Transcription Factor (Internal Marker) (AID 2282937); details: HepG2 Attagene CIS-FACTORIAL M61 internal marker reporter; actives raise or lower the signal
Method in brief: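 Transfect HepG2 with MRTUs; dose 24 h; isolate RNA; reverse-transcribe with DNase I treatment; PCR-amplify, FAM-label and cut with HpaI for 2 h at 37 C; resolve by CE. Bidirectional fitting against DMSO.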

[13] = ATG_EGR_CIS: Attagene CIS-FACTORIAL HepG2 Assay for human Early Growth Response 1 (EGR1) (AID 2282938); details: HepG2 Attagene CIS-FACTORIAL EGR reporter mRNA; actives raise or lower the signal
Method in brief: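 After a 24 h treatment of transiently transfected HepG2 cells, total RNA was reverse-transcribed and reporter sequences PCR-amplified, labelled and run on capillary electrophoresis. Reporters sit under cis-regulatory promoters sensing endogenous factors.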

[14] = ATG_M_19_CIS: Attagene CIS-FACTORIAL HepG2 Assay for M19 Transcription Factor (Internal Marker) (AID 2282939); details: HepG2 Attagene CIS-FACTORIAL M19 internal marker reporter; actives raise or lower the signal
Method in brief: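 HepG2 cells transiently transfected with cis-regulated multiplexed reporter units, dosed 24 h. Reporter mRNA quantified by RT-PCR and capillary electrophoresis; internal background marker fitted bidirectionally versus DMSO.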

[15] = ATG_Ets_CIS: Attagene CIS-FACTORIAL HepG2 Assay for human Erythroblast Transformation Specific (ETS) (AID 2282941); details: HepG2 ETS cis-reporter transcription, actives raise or lower the signal
Method in brief: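 RT-PCR/capillary electrophoresis fluorescence read-out of reporter mRNA; HepG2 transient multi-reporter transfection; 24 h compound exposure; gain or loss of signal fitted bidirectionally relative to DMSO.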

[16] = target: Hepatocyte nuclear factor 3-beta (Homo sapiens) (UniProt Q9Y261); assay: ATG_FoxA2_CIS: Attagene CIS-FACTORIAL HepG2 Assay for human Forkhead box A2 (FOXA2) (AID 2282942); details: HepG2 cis-reporter transcription factor activity, 24 h; actives raise or lower the signal
Hepatocyte nuclear factor 3-beta (Homo sapiens), sequence (Q9Y261 whole entry, looked up): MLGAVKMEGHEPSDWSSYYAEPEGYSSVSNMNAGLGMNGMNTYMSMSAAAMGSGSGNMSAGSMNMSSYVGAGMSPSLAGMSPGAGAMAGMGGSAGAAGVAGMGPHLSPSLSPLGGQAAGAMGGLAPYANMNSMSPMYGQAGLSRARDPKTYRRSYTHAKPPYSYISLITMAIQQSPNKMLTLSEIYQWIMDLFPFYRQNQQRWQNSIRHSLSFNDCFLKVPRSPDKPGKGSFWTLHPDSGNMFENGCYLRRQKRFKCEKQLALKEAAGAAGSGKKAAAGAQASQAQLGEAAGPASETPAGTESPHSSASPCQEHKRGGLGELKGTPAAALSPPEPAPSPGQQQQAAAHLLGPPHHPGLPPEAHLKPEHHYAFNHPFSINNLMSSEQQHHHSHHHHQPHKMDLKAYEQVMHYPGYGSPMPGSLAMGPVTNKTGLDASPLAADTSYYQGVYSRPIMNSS
Method in brief: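 24 h dosing of HepG2 bearing cis-reporter constructs; mRNA readout by RT-PCR/CE fluorescence; bidirectional fit, DMSO baseline.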

[17] = ATG_FoxO_CIS: Attagene CIS-FACTORIAL HepG2 Assay for human Forkhead box O (FoxO) (AID 2282943); details: HepG2 Attagene cis-reporter, FoxO element, mRNA; actives raise or lower the signal
Method in brief: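 Human hepatoma HepG2 cells carry transiently introduced reporter transcription units controlled by cis promoter elements. Chemical treatment lasted 24 h, and mRNA signal was compared with DMSO.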

[18] = ATG_GATA_CIS: Attagene CIS-FACTORIAL HepG2 Assay for human GATA Binding Protein (AID 2282944); details: HepG2 GATA cis-element reporter, Attagene multiplex mRNA; actives raise or lower the signal
Method in brief: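 HepG2 cells transiently transfected with multiplexed cis-element reporter units measure endogenous GATA activity; after 24 h compound exposure, reporter mRNA quantified by RT-PCR and capillary electrophoresis. Changes fitted in both directions vs DMSO.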

[19] = ATG_GLI_CIS: Attagene CIS-FACTORIAL HepG2 Assay for human Zinc Finger Protein GLI1 (AID 2282945); details: HepG2, Attagene cis-factorial reporter mRNA, GLI element; actives raise or lower the signal
Method in brief: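 Bidirectional curve fits relative to DMSO, using reporter mRNA levels from RT-PCR plus capillary electrophoresis. Cells were HepG2 transiently carrying cis-regulated reporter constructs, harvested 24 h after dosing.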

[20] = ATG_ERE_CIS: Attagene CIS-FACTORIAL HepG2 Assay for Estrogen Response Element (ERE) (AID 2282940); details: HepG2 ERE cis-reporter, Attagene RNA transcript; actives raise or lower the signal
Method in brief: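 HepG2 cells transiently transfected with multiplexed cis-element reporter units, measuring endogenous transcription factor activity; ERE reporter mRNA quantified after 24 h exposure by RT-PCR, fluorescent labelling, HpaI digestion and capillary electrophoresis. Bidirectional change versus DMSO.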

Measured: AC50

COc1cc([C@@H]2c3cc4c(cc3[C@@H](O[C@@H]3O[C@@H]5CO[C@@H](C)O[C@H]5[C@H](O)[C@H]3O)[C@H]3COC(=O)[C@H]23)OCO4)cc(OC)c1O
not listed: [20]
inactive: all other assays above

Cc1ccc(S(N)(=O)=O)cc1
not listed: [20]
inactive: all other assays above

Brc1ccc(Br)c(Br)c1
inactive: all assays above

Oc1ccc2cc(SSc3ccc4cc(O)ccc4c3)ccc2c1
active: [1] 62 µM | [2] 131 µM | [3] 26 µM | [6] 100 µM | [8] 57 µM | [13] 27.7 µM
not listed: [20]
inactive: all other assays above

Nc1ccc(Cl)c([N+](=O)[O-])c1
not listed: [20]
inactive: all other assays above

Cc1[nH]c(=O)c(C#N)cc1-c1ccncc1
active: [3] 24.3 µM | [4] 26.6 µM
inactive: all other assays above

CCCCCc1ccco1
active: [4] 101 µM | [6] 90.9 µM | [13] 108 µM
not listed: [20]
inactive: all other assays above

CN(C)C(=S)SC(=S)N(C)C
not listed: [20]
inactive: all other assays above

CCCC(C)C(O)CC (stereo not given)
not listed: [20]
inactive: all other assays above

C1CCCCC1
not listed: [20]
inactive: all other assays above

CN(C)c1ccncc1
inactive: all assays above

O=C1OC2(c3ccccc31)c1ccc(O)c(Br)c1Oc1c2ccc(O)c1Br
active: [5] 56.6 µM
not listed: [20]
inactive: all other assays above

CSCCC=O
active: [9] 25.5 µM
not listed: [20]
inactive: all other assays above
